Reference: PubChem BioAssay
Several values for one entry are separate records, joined by “and”; a condition that tells them apart may be missing. Identical values can stand only once. Records with an inconclusive call do not appear. Activity calls are given as the source filed them.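 Rule for the calls, unless noted: active = compounds whose cell count with miR-34 switched on is under 0.7 times the count with it off; inactive = the rest.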

Test: growth inhibition of DIPG cells – cell-based, MIPE5.0 library, qHTS (AID 1347068; cut-off not given, nearly all actives have IC50 up to about 30 µM;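 for IC50: cells exposed to compound for 48 hours before viability readout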)
Settings: SU-DIPG-XXV viability

Row | Compound | IC50 | outcome
1 | CC(C)c1cnn2c(NCc3ccccc3)cc(N[C@@H](CO)[C@H](O)CO)nc12 | 0.468 µM (active) | –
2 | COc1ccc(F)c(F)c1C(=O)c1cnc(NC2CCN(S(C)(=O)=O)CC2)nc1N | 1.86 µM (active) | –
3 | O=C1NC(=O)C(c2cnc3ccccn23)=C1c1cn2c3c(cccc13)CN(C(=O)N1CCOCC1)CC2 | 18.6 µM (active) | –
4 | Cc1ccc(S(=O)(=O)OCC(=O)Nc2ccc(C(=O)O)c(O)c2)cc1 | – | inactive
5 | CC(=O)OCC(=O)[C@@]1(O)[C@H](C)C[C@H]2[C@@H]3C=C(C)C4=Cc5c(cnn5-c5ccccc5)C[C@]4(C)[C@H]3[C@@H](O)C[C@@]21C | – | inactive
6 | O=C(NC1CCNCC1)c1[nH]ncc1NC(=O)c1c(Cl)cccc1Cl | 4.68 µM (active) | –
7 | CC(C)C[C@H](NC(=O)CNC(=O)c1cc(Cl)ccc1Cl)B1OC(=O)CC(CC(=O)O)(C(=O)O)O1 (some centres not stated) | 0.132 µM (active) | –
8 | CC(C)(C)c1cc(C(C)(C)C)c(NC(=O)c2c[nH]c3ccccc3c2=O)cc1O | 16.6 µM (active) | –
9 | CCCCCCCCCCCC(CC1OC(=O)C1CCCCCC)OC(=O)C(CC(C)C)NC=O (configuration not stated) | – | inactive

Test: viability loss with induced miR-34 in A549 – imaging, A549 dox-inducible miR-34, nuclei and caspase counts, primary screen (AID 1347080)
Settings: A549 miR-34 inducible, Hoechst nuclei count, 48 h; stronger effect = lower value; cell number ratio, induced over uninduced

Row | Compound | fold change
10 | Cc1ccc2nc(NCCN)c3ncc(C)n3c2c1 | 1.09 (inactive)
11 | CC(C)c1cnn2c(NCc3ccccc3)cc(NCCCCCCN)nc12 | 0.98 (inactive)
12 | CCOC(=O)[C@H]1O[C@@H]1C(=O)N[C@@H](CC(C)C)C(=O)NCCC(C)C | 0.97 (inactive)
13 | O=C1NCCc2[nH]c(-c3ccncc3)cc21 | 1.04 (inactive)
14 | CNC(=O)c1ccc(N2C(=S)N(c3ccc(C#N)c(C(F)(F)F)c3)C(=O)C2(C)C)cc1F | 0.873 (inactive)
15 | Cn1cncc1[C@@](N)(c1ccc(Cl)cc1)c1ccc2c(c1)c(-c1cccc(Cl)c1)cc(=O)n2C | 1.1 (inactive)
16 | O=C(O)c1ccc2c(c1)nc(Nc1cccc(Cl)c1)c1ccncc12 | 0.797 (inactive)
17 | C#Cc1cccc(Nc2ncnc3cc(OCCOC)c(OCCO)cc23)c1 | 0.787 (inactive)
18 | CC(C)CC(=O)Nc1n[nH]c2c1CN(C(=O)C1CCN(C)CC1)C2(C)C | 1.09 (inactive)
19 | CNC(=O)Nc1ccc(-c2nc(N3CC4CCC(C3)O4)c3cnn(C4CCC5(CC4)OCCO5)c3n2)cc1 | 1.12 (inactive)
20 | C=CCn1c(=O)c2cnc(Nc3ccc(N4CCN(C)CC4)cc3)nc2n1-c1cccc(C(C)(C)O)n1 | 1.27 (inactive)
21 | O=C(O)[C@H](Cc1c[nH]c2ccccc12)N1C(=O)c2ccccc2C1=O | 0.96 (inactive)
22 | COc1ccc(F)c(F)c1C(=O)c1cnc(NC2CCN(S(C)(=O)=O)CC2)nc1N | 0.981 (inactive)
23 | Cc1ccc(S(=O)(=O)OCC(=O)Nc2ccc(C(=O)O)c(O)c2)cc1 | 0.894 (inactive)
24 | O=C(NC1CCNCC1)c1[nH]ncc1NC(=O)c1c(Cl)cccc1Cl | 1.06 (inactive)
25 | CN(C)CCN1C(=O)c2cccc3cc(N)cc(c23)C1=O | 1.2 (inactive)
26 | NCC(=O)Nc1ccc(-n2nc(C(F)(F)F)cc2-c2ccc3c(ccc4ccccc43)c2)cc1 | 1.2 (inactive)
27 | CC(C)(C)c1cc(C(C)(C)C)c(NC(=O)c2c[nH]c3ccccc3c2=O)cc1O | 0.893 (inactive)
28 | CCCCCCCCCCCC(CC1OC(=O)C1CCCCCC)OC(=O)C(CC(C)C)NC=O (configuration not stated) | 0.897 (inactive) and 0.881 (inactive)

Same assay, conditions: A549 miR-34 inducible, Hoechst nuclei count, 48 h; measured here: relative caspase fold change +Dox/-Dox

Row | Compound | fold change
29 | Cc1ccc2nc(NCCN)c3ncc(C)n3c2c1 | 0.561
30 | CC(C)c1cnn2c(NCc3ccccc3)cc(NCCCCCCN)nc12 | 0.679
31 | CCOC(=O)[C@H]1O[C@@H]1C(=O)N[C@@H](CC(C)C)C(=O)NCCC(C)C | 0.856
32 | O=C1NCCc2[nH]c(-c3ccncc3)cc21 | 0.743
33 | CNC(=O)c1ccc(N2C(=S)N(c3ccc(C#N)c(C(F)(F)F)c3)C(=O)C2(C)C)cc1F | 1.28
34 | Cn1cncc1[C@@](N)(c1ccc(Cl)cc1)c1ccc2c(c1)c(-c1cccc(Cl)c1)cc(=O)n2C | 0.725
35 | O=C(O)c1ccc2c(c1)nc(Nc1cccc(Cl)c1)c1ccncc12 | 0.974
36 | C#Cc1cccc(Nc2ncnc3cc(OCCOC)c(OCCO)cc23)c1 | 0.554
37 | CC(C)CC(=O)Nc1n[nH]c2c1CN(C(=O)C1CCN(C)CC1)C2(C)C | 0.942
38 | CNC(=O)Nc1ccc(-c2nc(N3CC4CCC(C3)O4)c3cnn(C4CCC5(CC4)OCCO5)c3n2)cc1 | 0.588
39 | C=CCn1c(=O)c2cnc(Nc3ccc(N4CCN(C)CC4)cc3)nc2n1-c1cccc(C(C)(C)O)n1 | 0.673
40 | O=C(O)[C@H](Cc1c[nH]c2ccccc12)N1C(=O)c2ccccc2C1=O | 0.441
41 | COc1ccc(F)c(F)c1C(=O)c1cnc(NC2CCN(S(C)(=O)=O)CC2)nc1N | 0.805
42 | Cc1ccc(S(=O)(=O)OCC(=O)Nc2ccc(C(=O)O)c(O)c2)cc1 | 0.798
43 | O=C(NC1CCNCC1)c1[nH]ncc1NC(=O)c1c(Cl)cccc1Cl | 0.925
44 | CN(C)CCN1C(=O)c2cccc3cc(N)cc(c23)C1=O | 0.74
45 | NCC(=O)Nc1ccc(-n2nc(C(F)(F)F)cc2-c2ccc3c(ccc4ccccc43)c2)cc1 | 0.441
46 | CC(C)(C)c1cc(C(C)(C)C)c(NC(=O)c2c[nH]c3ccccc3c2=O)cc1O | 1.04
47 | CCCCCCCCCCCC(CC1OC(=O)C1CCCCCC)OC(=O)C(CC(C)C)NC=O (configuration not stated) | 2.53 and 0.818
